Out of some 2,200 compounds screened, about 480 (22%) were called active. No rule for the calls is given here. The list is a sample of the results. Entries that show only a call come without a potency. Potency and affinity values are given separately.

This assay can be described thus: S. Typhimurium GFP fluorescence modified counterscreen for PhoP regulon inhibitor project dose response (AID 1981). The conditions noted are these: 4 h; series mostly up to 150 µM. (In general: A counterscreen serves to expose hits that act by an unwanted route or on another target.)
As for `O=C(CCCN1C(=O)CCC1=O)Nc1ccc2c(c1)OCCO2`, the result was inactive. With `CC(C)(C)c1nn(-c2ccccc2)c2[nH]c(=O)c(CNCc3ccco3)cc12` the entry was “inactive”; with `O=P(Cc1cc[n+]([O-])cc1)(c1ccccc1)c1ccccc1`, “inactive”; with `CCCS(=O)(=O)N1CCCC(C(=O)N2CCN(c3ccccn3)CC2)C1` (configuration not stated), “inactive”.

Consider `COc1ccc(-c2cn[nH]c2-c2ccc(OCc3ccc([N+](=O)[O-])cc3)cc2O)cc1`, for which the molecule was called inactive.

On to `CC(Oc1ccc(Cl)cc1)c1ccnn1S(=O)(=O)c1ccccc1` (configuration not stated), for which the molecule was called inactive. For `CCOC(=O)c1cc2sc(C)cc2n1CC(=O)NCc1ccc(F)cc1` the value was “inactive”; for `Cc1ccc(C(C)C)cc1C(=O)CC1(O)C(=O)N(C)c2ccccc21` (configuration not stated), “inactive”. For `CCn1ncc(/C=C/C(=O)NCc2cn(C)nc2C)c1C` the value was “inactive”; for `O=C(CSc1ncn[nH]1)Nc1cccc2ccccc12`, “inactive”; for `COc1ccc(OC)c(NC(=O)c2ccccc2NS(=O)(=O)c2cccc3cccnc23)c1`, “inactive”.

As to `O=S(=O)(Nc1ccc(N=Nc2ccc(O)c3ccccc23)cc1)c1ccccc1`, the result was inactive. With `COC(=O)COc1ccc(S(=O)(=O)Nc2ccccc2SC)cc1` the entry was “inactive”; with `CCn1c(CNC(=O)c2cccc(C)c2)nc2ccccc21`, “inactive”. With `S=c1nc(-c2ccccc2)oc2c1CCCC2`, the molecule was called inactive. For the molecule `CCC(=O)c1cn(Cc2ccc(C#N)cc2)c2ccccc12`, the result was inactive. Consider `O=c1c2oc3ccccc3c2ncn1Cc1ccc(Cl)cc1`, for which the outcome was inactive. With `Cc1[nH]n(-c2ncc(-c3ccc(Cl)cc3)s2)c(=O)c1C(c1ccc(Cl)cc1)C(C#N)C#N` (configuration not stated) the entry was “inactive”. With `Cc1ccc(-n2nc(C)c(C3C(C#N)=C(N)Oc4c3c(=O)oc3ccccc43)c2Cl)cc1` (configuration not stated) the entry was “inactive”; with `Cc1snc(S(=O)(=O)/C(C#N)=N\Nc2ccccc2)c1C#N`, “inactive”. For `COc1ccc(CCC(=O)N2CCC3(CC2)OCCO3)cc1` the value was “inactive”. Take `O=C(Nc1ccc2snnc2c1)Nc1cccc2ccccc12`: the outcome was inactive. For `CC1OC(Nc2cccc3ccccc23)C(O)C(O)C1O` (configuration not stated) the value was “inactive”; for `CC(C(=O)Nc1cc([N+](=O)[O-])ccc1Cl)N1CCN(c2ccccc2O)CC1` (configuration not stated), “inactive”; for `CCCCNC(=O)Oc1cccc(N2CCCC2=O)c1`, “inactive”.

Regarding `CCOC(=O)c1sc(NC(=O)Nc2ccc(Cl)cc2)cc1C`, the outcome was inactive.

`Cc1ccnc2nc(C(=O)Nc3ccc4c(c3)OCO4)nn12`: the molecule was called inactive.

Turning to `CC(C)c1ccc(NC(=O)Nc2cc3sccc3n2C)cc1`, the molecule was classed as inactive. With `CCOC(=O)CN(C)Cc1c[nH]c2ccccc12` the entry was “inactive”; with `Cc1[nH][nH]c(=O)c1C(c1ccc(O)c([N+](=O)[O-])c1)c1c(C)[nH][nH]c1=O`, “inactive”. Consider `CCCc1[nH][nH]c(=O)c1C(c1ccc(Br)cc1)C(C#N)C#N` (configuration not stated), for which the molecule was called inactive. For `O=c1[nH][nH]c(-c2ccccc2O)c1C(C[N+](=O)[O-])c1cccc(Cl)c1` (configuration not stated) the value was “inactive”; for `CCCCCC(=O)Nc1ccc2ccccc2c1`, “inactive”.

As for `O=C(CSc1nnc(-c2ccc(O)cc2)n1-c1ccccc1)CC(=O)Nc1ccccc1`, the result was inactive. For `O=C(O)CCc1nnc2n(Cc3ccc(F)cc3)c(=O)c3ccccc3n12` the value was “inactive”; for `COc1cc(CNc2ccc(CNc3ncn[nH]3)cc2)ccc1OCC(=O)NC(C)(C)C`, “inactive”. For `O=S(=O)(NCc1ccccc1)c1cccc(S(=O)(=O)N2CCOCC2)c1` the value was “inactive”; for `Cn1c(CC(=O)Nc2ccc(Cl)c(Cl)c2)nnc1SCC(=O)Nc1nccs1`, “inactive”; for `O=C(COC(=O)c1n[nH]c2ccccc12)NC(=O)NC12CC3CC(CC(C3)C1)C2`, “inactive”. Consider `Oc1ccc(C=Nc2cccc3ncccc23)c(O)c1`, for which the molecule was called inactive. As to `O=C(COc1ccccc1)NC(=S)Nc1ccc2c3c(cccc13)CC2`, the molecule was classed as inactive. With `Cc1c(C)n(Cc2ccccc2)c2ncnc(NN)c12` the entry was “inactive”; with `O=C(NCCCN1CCCC1=O)c1ccc(Cl)c(NS(=O)(=O)c2ccc(F)cc2)c1`, “inactive”; with `Cc1ccc(NC(=O)C(=O)NCCOc2ccccc2Cl)cc1`, “inactive”. In the case of `CN(CCC(=O)Nc1ccc(Br)cc1)Cc1ccccc1`, the call was inactive. `COc1ccccc1CC(=O)N1CCN(c2ccccn2)CC1`: the outcome was inactive.

On to `COC(=O)c1ccc2nc(C(F)(F)F)[nH]c2c1`, for which the result was inactive.

For the molecule `O=c1cc(-c2ccc([N+](=O)[O-])cc2)nc2cc(-c3ccc(Cl)cc3)[nH]n12`, the call was inactive. With `COC(=O)c1c(C(=O)OC)c(-c2cccc(C)c2)n2c1CS(=O)(=O)C2` the entry was “inactive”; with `O=C(NCc1ccc2c(c1)OCO2)c1ccc(-n2cnnn2)cc1`, “inactive”.

As to `COC(=O)c1ccccc1NC(=O)CS(=O)(=O)Cc1nc(-c2ccc(C)cc2)oc1C`, the outcome was inactive.

Regarding `COCCn1cc(C(=O)N2CCC(C)CC2)c2c3ccccc3n(C)c2c1=O`, the result was inactive. In the case of `C=CCNc1ncnc2c1[nH]c1ccc(Cl)cc12`, the result was inactive.

Turning to `C=CCNc1ncnc2c1[nH]c1ccc(C)cc12`, the result was inactive.

For the molecule `O=c1cc(Cc2ccccc2)[nH]c(=S)[nH]1`, the molecule was classed as inactive. `CCNC(=O)COC(=O)CCC(=O)c1cccs1`: the molecule was classed as inactive. For `Cc1cccc(OCC(=O)N2CCN(Cc3ccncc3)CC2)c1` the value was “inactive”; for `O=C(CN(c1ccc(F)cc1)S(=O)(=O)c1ccc2c(c1)OCCO2)NCc1cccnc1`, “inactive”.

`COc1ccc(-c2ccc3c(N)c(C(=O)c4cccc(OC)c4)sc3n2)cc1`: the outcome was inactive. Take `N#Cc1nc(-c2ccco2)oc1NCCCN1CCOCC1`: the result was inactive. With `CCSc1cc(N2CCCC2)nc(-c2cccc(C)c2)n1` the entry was “inactive”; with `COc1cccc(-n2c(SCC(=O)Nc3ccc4c(c3)CCC4)nc3ccccc3c2=O)c1`, “inactive”. As for `CCOc1ccc(NC(=O)CCC(=O)n2nc(C)cc2C)cc1`, the molecule was classed as inactive. For `Cc1ccc(CNC(=O)C2CCCN(S(=O)(=O)c3c(C)noc3C)C2)cc1` (configuration not stated) the value was “inactive”; for `O=C(c1ccccc1S(=O)(=O)NCc1ccccc1)N1CCCC1`, “inactive”. For the molecule `CC(=O)Nc1ccc(-n2nnnc2SCC(=O)Nc2cccc(NC(=O)c3ccco3)c2)cc1`, the molecule was called inactive. As to `O=[N+]([O-])c1ccccc1/C=N/N1CCN(c2ccncc2S(=O)(=O)N2CCCCC2)CC1`, the molecule was classed as inactive. For `C=CCNC(=O)CC(=O)N/N=C/c1ccc(C(=O)OC)cc1` the value was “inactive”; for `Cc1ccc(Cn2c(=N)n(CC(=O)c3ccc([N+](=O)[O-])cc3)c3ccccc32)cc1`, “inactive”; for `COc1ccc2nc(-c3ccccc3)cc(OC)c2c1`, “inactive”.

With `Cc1ccc(C(=O)NC(=S)Nc2cccc3c(C)cc(C)nc23)cc1`, the call was inactive. For `COC(=O)c1ccc(Nc2cc(C)nc3ccccc23)cc1` the value was “inactive”; for `COc1ccc(/C=N/NC(=O)CC(=O)NCc2cccnc2)cc1`, “inactive”. `CN1c2ccccc2C(C)(C)[C@]12C=Cc1cc(O)ccc1O2`: the molecule was classed as inactive. For `CC(=O)Nc1cccc(OC(=O)c2ccoc2C)c1` the value was “inactive”; for `Nc1ccc(C2(c3ccc(N)cc3)c3ccccc3-c3ccccc32)cc1`, “inactive”. For `Cc1ccc(C(=O)NCC(=O)OCC(=O)N2CCCc3ccccc32)cc1` the value was “inactive”; for `O=C(N/N=C/c1cn(-c2ccccc2)nc1-c1ccc(F)cc1)c1ccc2c(c1)OCO2`, “inactive”; for `O=C(NNC(=O)c1ccccc1-n1cccc1)c1ccc(Cl)c(Cl)c1`, “inactive”. With `O=C(Cn1ncc2c(=O)oc3ccccc3c21)N1CCN(c2ccccn2)CC1` the entry was “inactive”.

As for `O=C1c2ccccc2C(=O)N1Cc1nc(-c2ccccn2)no1`, the molecule was called inactive. With `CC(C)Nc1cc(C(F)(F)F)nc(-c2ccccn2)n1` the entry was “inactive”; with `N#Cc1ccc(N=c2ssnc2Cl)cc1`, “inactive”; with `CC(C)CCNC(=O)C(c1ccco1)N(Cc1ccc(F)cc1)C(=O)c1snc(C(N)=O)c1N` (configuration not stated), “inactive”. For `COc1cc(C2C(C(=O)c3ccc(C)o3)=C(O)C(=O)N2CCc2ccccc2)ccc1O` (configuration not stated) the value was “inactive”; for `CC(C)(C)C1CCc2c(sc(NC(=O)c3cccs3)c2C(=O)N2CCCCC2)C1` (configuration not stated), “inactive”.

As for `CCOC(=O)c1c(NC(=O)Nc2ccc(C)cc2)sc2c1CCN(C)C2`, the call was inactive. As to `NC(=O)c1c(NC(=O)CN2C(=O)CCC2=O)sc2c1CCCCC2`, the call was inactive. For the molecule `O=[N+]([O-])c1ccc(-n2nnnc2-c2ccccc2)c([N+](=O)[O-])c1`, the molecule was called inactive. On to `CN(C)C(CNC(=O)Nc1cccc(Cl)c1)c1cccnc1` (configuration not stated), for which the call was inactive. For `Cc1cc2c(c(=O)n1C)C(Cc1ccccc1)C(C#N)=C(N)O2` (configuration not stated) the value was “inactive”; for `OC1(c2cccc(C(F)(F)F)c2)CCN(c2ncnc3c2[nH]c2ccccc23)CC1`, “inactive”; for `COc1ccc2c(c1)CC/C(=C\Nc1ccc3c(c1)OCO3)C2=O`, “inactive”. For `COc1ccc(C2C=C(c3ccc(Cl)cc3)Nc3nc(NC(C)=O)nn32)cc1` (configuration not stated) the value was “inactive”; for `CCCSc1ncc(Cl)c(C(=O)Nc2ccc(S(=O)(=O)N3CC(C)OC(C)C3)cc2)n1` (configuration not stated), “inactive”; for `O=C(NC1CC1)C1=NOC(CNc2ncc(C(F)(F)F)cc2Cl)C1` (configuration not stated), “inactive”.

Take `O=C(NCc1cccnc1)c1cc2ccccc2oc1=O`: the result was inactive.

With `CC(=O)N1N=C(c2ccco2)CC1c1ccc(Br)cc1` (configuration not stated), the molecule was called inactive. With `O=C1NC(=O)C(=C2CCCCCC2)S1` the entry was “inactive”; with `Cc1ccc(-c2csc(N=C(N)N)n2)cc1`, “inactive”; with `Clc1ccc(OCCN2CCN(c3ncnc4sccc34)CC2)cc1`, “inactive”. With `c1ccc(OCCCN2CCCC2)cc1` the entry was “inactive”; with `COc1ccc(Br)cc1C(=O)NCc1cccnc1`, “inactive”. With `Clc1ccccc1OCCn1ccnc1` the entry was “inactive”. `NC(=O)N1OCC2COc3ccc4ccccc4c3C21` (configuration not stated): the result was inactive.

For `Cc1ccccc1CS(=O)(=O)c1snnc1C`, the call was inactive. As to `O=C(CNC(=O)c1ccco1)OCC(=O)c1ccc2c(c1)CCCC2`, the result was inactive. With `Cc1cc(=O)[nH]c(N/N=C/c2c[nH]c3ccccc23)n1` the entry was “inactive”; with `Fc1ccc(-c2n[nH]c(=S)n2/N=C/c2c[nH]c3ccccc23)cc1`, “inactive”; with `CSc1ccc(C(=O)/C=C/c2ccc(N)cc2)cc1`, “inactive”. For the molecule `O=C(O)C1CCCN1S(=O)(=O)c1ccc2[nH]c(=O)c(=O)[nH]c2c1` (configuration not stated), the molecule was called inactive. With `Cc1cc(C)c(C#N)c(SCc2cn3ccccc3n2)n1` the entry was “inactive”.

(Values after PubChem BioAssay AID1981 (Southern Research Specialized Biocontainment Screening …, 2009).)
